In all, about 10,000 compounds went through this assay and about 5,600 (56%) were called active. So high a share suggests a set chosen from earlier hits. A selection follows. Values without a mark were called inactive. Cut-off read from the data, not from the text of the source: active = inhibition above about 40%; inactive = the rest.
What follows are compounds tested against Protein Mdm4 (Homo sapiens) + E3 ubiquitin-protein ligase Mdm2 (Homo sapiens) (UniProt O15151+Q00987) (assay: Mdm2-MdmX complex disruptors, retested hits, confirmation, luminescence, single concentration (AID 489028)). Conditions: Mdm2-MdmX binding, luminescent assay; at 8 µM; stronger effect = higher value.
Protein Mdm4 (Homo sapiens) + E3 ubiquitin-protein ligase Mdm2 (Homo sapiens), sequence (O15151 whole entry, looked up): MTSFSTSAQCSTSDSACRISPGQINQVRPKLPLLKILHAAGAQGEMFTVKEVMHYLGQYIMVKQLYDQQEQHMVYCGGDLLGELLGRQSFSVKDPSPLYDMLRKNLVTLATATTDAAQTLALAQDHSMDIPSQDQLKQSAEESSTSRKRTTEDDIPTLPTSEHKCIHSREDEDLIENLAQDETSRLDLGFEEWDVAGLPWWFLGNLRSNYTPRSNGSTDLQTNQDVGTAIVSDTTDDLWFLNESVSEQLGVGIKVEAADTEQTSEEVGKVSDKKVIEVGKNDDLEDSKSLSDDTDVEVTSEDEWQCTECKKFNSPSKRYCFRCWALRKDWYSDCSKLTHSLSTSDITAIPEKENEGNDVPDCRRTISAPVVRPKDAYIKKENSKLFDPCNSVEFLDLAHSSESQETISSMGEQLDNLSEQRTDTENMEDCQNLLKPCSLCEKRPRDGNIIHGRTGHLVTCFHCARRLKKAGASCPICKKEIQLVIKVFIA
Protein Mdm4 (Homo sapiens) + E3 ubiquitin-protein ligase Mdm2 (Homo sapiens), sequence (Q00987 whole entry, looked up): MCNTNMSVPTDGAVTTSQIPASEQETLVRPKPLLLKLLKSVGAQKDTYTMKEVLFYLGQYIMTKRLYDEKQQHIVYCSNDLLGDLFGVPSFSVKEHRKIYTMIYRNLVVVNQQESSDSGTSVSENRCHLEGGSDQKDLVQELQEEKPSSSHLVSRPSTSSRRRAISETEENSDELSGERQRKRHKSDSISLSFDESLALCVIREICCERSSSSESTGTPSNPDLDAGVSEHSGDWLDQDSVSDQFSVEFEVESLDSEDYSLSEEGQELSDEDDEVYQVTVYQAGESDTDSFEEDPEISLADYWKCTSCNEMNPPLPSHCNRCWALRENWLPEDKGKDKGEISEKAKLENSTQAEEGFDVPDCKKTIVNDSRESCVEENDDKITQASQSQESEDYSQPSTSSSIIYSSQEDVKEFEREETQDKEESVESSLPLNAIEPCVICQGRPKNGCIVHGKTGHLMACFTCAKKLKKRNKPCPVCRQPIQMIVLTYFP
For `CC1(C)CC(N2CCN(C(c3ccccc3)c3ccccc3)CC2)=CC(=[N+]2CCCCC2)C1`, the inhibition was 89.8% (active). With `CCOC(=O)/C=C/C(=O)OCC(=O)NC(c1ccccc1)c1ccccc1` the inhibition was 74.5% (active). In the case of `Cc1cc(C(=O)CCl)c(C)n1CC1COc2ccccc2O1` (stereo not given), the inhibition was 15.6%. With `CNC[C@H](CC1CCCCC1)NC[C@H](NCCC1CCCC1)[C@H](C)O` the inhibition was 77% (active). `Oc1c(CN2CCN(c3ccc(F)cc3)CC2)cc(Cl)c2cccnc12` was tested, and the inhibition was 85.5% (active). `O=C(CCCN1C(=O)/C(=C/c2ccccc2)SC1=S)Nc1ccc(O)cc1` was tested, and the inhibition was 93.9% (active). For `COc1cc(NC(=O)c2[nH]cnc2C(N)=O)cc(C(=O)Nc2cccc(C(F)(F)F)c2)c1`, the inhibition was 63.5% (active). `Cc1cccc(NC(=S)NCc2ccc3[nH]c4c(c3c2)CCCC4)c1` was tested, and the inhibition was 10.7%. With `COc1cccc(-n2c(SCC(=O)NC3CCCCC3)nc3n[nH]c(C)c3c2=N)c1` the inhibition was 51.4% (active). In the case of `O=C(CSc1nc(Nc2ccccc2)nc(N2CCOCC2)n1)Nc1cc(Cl)ccc1O`, the inhibition was 35%. `Cc1[nH]c(=O)c(C(=O)/C=C/c2ccccc2)c2c1CCCC2` was tested, and the inhibition was 99.5% (active). In the case of `Clc1cccc(Cl)c1OCCOCCNCc1ccccc1`, the inhibition was 86% (active). Work on `CCOC(=O)c1ccc(NC(=O)c2nc[nH]c2C(=O)N[C@@H](CCCCNC(=O)OC(C)(C)C)C(=O)OC(C)(C)C)cc1` yielded an inhibition of 19.6%. For `O=C(/C=C/c1ccc(Cl)c([N+](=O)[O-])c1)c1cccnc1`, the inhibition was 66.7% (active). In the case of `CC(=O)Nc1ccc(NC(=O)C(C)OC(=O)c2ccccc2C(=O)c2ccc(Cl)c([N+](=O)[O-])c2)cc1` (stereo not given), the inhibition was 84.5% (active). `Cc1ccc(Nc2cc(=O)n(C3CCCCC3)c(=O)[nH]2)cc1C` showed an inhibition of 19.4%. For `Cc1cc2cc3c(cc2nc1SCC(=O)Nc1c(C)cccc1C)CCC3`, the inhibition was 43.1% (active). `O=[N+]([O-])c1cc(S(=O)(=O)Nc2cccc(Cl)c2)ccc1N=Nc1c(O)[nH]c2ccccc12` was tested, and the inhibition was 5.3%. Work on `O=C(NCCN1CCOCC1)c1ccc(/C=C2\Sc3ccccc3N(Cc3ccc(F)cc3)C2=O)cc1` yielded an inhibition of 11.8%. With `C=CCn1c(C)cc(C2=NNC(=NCC)SC2)c1C` the inhibition was 98.1% (active). In the case of `CCOc1cc(C(=O)N2CCc3cc(OC)c(OC)cc3C2)ccc1OC(F)F`, the inhibition was 56.4% (active). Work on `Cn1c(C(=O)NCCCN2CCN(c3cccc(Cl)c3)CC2)cc2c(=O)n(C)c3ccccc3c21` yielded an inhibition of 37.8%. With `Cc1c(NC(=O)CSc2cccc3cccnc23)c(=O)n(-c2ccccc2)n1C` the inhibition was 10.3%. `CC(=O)N1CCc2c(sc(NC(=O)CCS(=O)(=O)c3ccccc3)c2C#N)C1` was tested, and the inhibition was 45.3% (active). With `CC[n+]1cc(C)ccc1/C=C/c1ccc(N(C)C)cc1` the inhibition was 53.6% (active). `CCC(C)N1C(=O)S/C(=C/c2ccc(Sc3nc4ccccc4[nH]3)o2)C1=O` (stereo not given) showed an inhibition of 23.9%. In the case of `Cn1cc(/C=C/c2nc3ccccc3c(=O)n2-c2cccc([N+](=O)[O-])c2)c2ccccc21`, the inhibition was 40.4% (active). With `O=C(NCC#CCSc1nnc(-c2cccc3ccccc23)o1)c1cccs1` the inhibition was 83.7% (active). For `COc1ccc(-c2nn(C)c(=O)c3ccccc23)cc1NC(=O)COc1ccccc1`, the inhibition was 41.5% (active). Work on `COc1ccc(Br)cc1C(=O)NC(=S)Nc1cc(-c2nc3ccccc3[nH]2)ccc1C` yielded an inhibition of 16.8%. `N#Cc1c(NC(=O)CSc2nc3ccccc3c(=O)n2Cc2ccco2)sc2c1CCCC2` showed an inhibition of 36.7%. For `CC(C)(C)Nc1nc(-c2ccccn2)nc2ccccc12`, the inhibition was 85.5% (active). In the case of `O=C(N/N=C\c1cc2c(cc1Cl)OCO2)c1ccc(Br)s1`, the inhibition was 57.1% (active). In the case of `Cc1ccc(C2CC(=O)NC(SCC(=O)OCc3ccccc3)=C2C#N)o1` (stereo not given), the inhibition was 44.5% (active). For `Cc1ccc(C(=O)NNC(=O)c2cc3cc4ccccc4nc3s2)cc1`, the inhibition was 26.1%. For `O=C(Nc1ccc(C(=O)N2CCOCC2)cc1)Nc1cccc(C(F)(F)F)c1`, the inhibition was 70.3% (active). Work on `COc1cc([N+](=O)[O-])ccc1NC(=O)COC(=O)CCOc1ccc(C)cc1` yielded an inhibition of 21.9%. `CCCCCCCCn1c2c(c(=N)c3c1CCC3)CCCC2` was tested, and the inhibition was 91.8% (active). `Cc1ccc(NC(=S)NC(NC(=O)Cc2cccc3ccccc23)C(Cl)(Cl)Cl)cc1` (stereo not given) gave an inhibition of 11.2%. For `Cc1cc(CNC(=O)c2cccc([N+](=O)[O-])c2)c2ccccc2n1`, the inhibition was 58.7% (active). In the case of `Oc1c(CN2CCCC2)cc(COCc2ccccc2)c2cccnc12`, the inhibition was 66% (active). With `Cc1nnnn1/C(=C\c1ccccc1)C(=O)OCC(=O)N1CC2(C)CC1CC(C)(C)C2` (stereo not given) the inhibition was 47.9% (active). With `COC(=O)C1=C(Nc2ccc(C)cc2)C=C(C)C(C(=O)OC)C1c1ccc(F)cc1` (stereo not given) the inhibition was 53.5% (active). `COc1ccc(Cc2nnc(N/N=C/c3ccccc3O)[nH]c2=O)cc1OC` was tested, and the inhibition was 76.2% (active). `O=C(Nc1ccc2c(c1)OCCO2)C1CCCC1` was tested, and the inhibition was 69.3% (active).

— PubChem BioAssay AID489028 (Sanford-Burnham Center for Chemical Genomics, 2010)
